Source: PubChem BioAssay (NCI)
The panel holds about 83,000 compounds, 20% with a hit somewhere; the sample as a whole holds those more often.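 Cells were grown in 96-well plates and exposed to the test compound at a single concentration for 48 hours; results are reported as percent growth, with values below 10 considered active.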 Active and inactive are the calls of the source.

Experiments:
Assay in all cases: NCI-60 one-dose screen, 48 h (100 = growth as untreated, 0 = no growth, -100 = all killed)
[1] = tested on: SR leukemia; settings: 10 µM unless noted
[2] = tested on: RPMI-8226 leukemia; settings: 10 µM unless noted
[3] = tested on: OVCAR-8 ovarian; settings: 10 µM unless noted
[4] = tested on: OVCAR-5 ovarian; settings: 10 µM unless noted
[5] = tested on: OVCAR-4 ovarian; settings: 10 µM unless noted
[6] = tested on: SK-OV-3 ovarian; settings: 10 µM unless noted
[7] = tested on: IGROV1 ovarian; settings: 10 µM unless noted
[8] = tested on: OVCAR-3 ovarian; settings: 10 µM unless noted
[9] = tested on: HS 578T breast; settings: 10 µM
[10] = tested on: NCI/ADR-RES ovarian; settings: 10 µM unless noted

Measured: growth

CCN(CC)Cc1cc(Nc2nc(NC3CCC(N(C)C)CC3)c3ccccc3n2)ccc1OC (stereo not given)
active: [2] 0.511%
inactive: [1] 49.6% | [3] 63.8% | [4] 92.3% | [5] 52.1% | [6] 107% | [7] 82.4% | [8] 92.4% | [9] 73.4% | [10] 98.1%

O=C(C(Br)C(Br)c1ccccc1)C(Br)C(Br)c1ccccc1 (stereo not given)
active: [1] -44.9% | [2] -36.6% | [3] -10.8% | [4] -57.4% | [7] -49.5% | [8] -79.9%
inactive: [5] 34.9% | [6] 83.1% | [9] 39.4% | [10] 17.1%

COc1ccc(/C(=C\c2cc(OC)c(OC)c(OC)c2)C(=O)N2CCN(c3ccccc3)CC2)cc1O
inactive: [1] 87.7% | [2] 73.5% | [3] 96.8% | [4] 101% | [5] 98.1% | [6] 111% | [7] 102% | [8] 111% | [9] 87.8% | [10] 93.9%

C/C(=N\NC(=S)Nc1ccccc1)c1ccccn1
active: [8] 9.49%
inactive: [1] 13.7% | [2] 33.5% | [3] 11.8% | [4] 35.6% | [5] 33.5% | [6] 40% | [7] 15.7% | [9] 64.1% | [10] 17.2%

CN(C)CCOc1nc2c3ccncc3cc(-c3cccc(Cl)c3)c2c2cnccc12
active: [1] -27.7% | [2] 9%
inactive: [3] 18.2% | [4] 58.8% | [5] 33.5% | [6] 46.8% | [7] 28.9% | [8] 45.6% | [9] 54.3% | [10] 15.4%

COc1ccc2[nH]c(O)c(/C=c3/ccc4c(c3)N=C(c3ccc(C(F)(F)F)cc3)N=4)c2c1
inactive: [1] 62.6% | [2] 77.1% | [3] 87.1% | [4] 113% | [5] 80.5% | [6] 112% | [7] 55.2% | [8] 77.5% | [9] 72.8% | [10] 84.7%

N[C@@H](CO)C(=O)O
inactive: [1] 103% | [2] 96.9% | [3] 99.8% | [4] 104% | [5] 109% | [6] 111% | [7] 110% | [8] 98.4% | [9] 117% | [10] 95.4%

CCOc1cccc(/C=N/NC(=O)c2ccc(Nc3ccnc(C(F)(F)F)c3)cc2)c1O
active: [2] -23.6% | [7] -9.15%
inactive: [1] 68.7% | [3] 24.7% | [4] 13.9% | [5] 31.3% | [6] 10.9% | [8] 24.6% | [9] 11.3% | [10] 49.3%

N#Cc1nc(-c2cccc(Br)c2)cc(-c2ccc(Nc3nc(N4CCCCC4)nc(N4CCCCC4)n3)cc2)c1N
active: [2] -0.0335% | [4] 9.23% | [5] -53.8% | [7] -45.4% | [8] -76.6% | [9] 6.14%
inactive: [1] 11.9% | [3] 12.2% | [6] 87.4% | [10] 24.3%

N=c1n(Cc2ccccc2)c(N)cc(=O)n1Cc1ccccc1
active: [1] 1.6% | [8] 0.156% | [9] -1.73%
inactive: [2] 42.6% | [3] 20% | [4] 68.8% | [5] 34.1% | [6] 21.4% | [7] 37.9% | [10] 10.6%

Cn1nc(C(F)(F)F)cc1-c1c[nH]c(OCc2ccc(Cl)cc2)c(-c2ccc(Cl)c(C(F)(F)F)c2)c1=O
active: [2] -26.6% | [6] -6.23% | [8] 7.83% | [9] -1.78% | [10] 1.94%
inactive: [1] 27.5% | [3] 12.5% | [4] 13% | [5] 15.3% | [7] 24.1%

CCOC(=O)C1=C(C)NC(SCc2nnc(-c3ccc(Cl)cc3)o2)=NC1c1ccc(Br)cc1 (stereo not given)
inactive: [1] 38.8% | [2] 38.4% | [3] 72.7% | [4] 93.9% | [5] 69.6% | [6] 82% | [7] 65.5% | [8] 77.5% | [9] 87.1% | [10] 67.5%

CCN(C)CCCOc1ccc(/C(=C(\C)Cc2cccc(OC)c2)c2ccc(OC(C)=O)cc2)cc1
active: [1] -8.45%
inactive: [2] 102% | [3] 105% | [4] 99.6% | [5] 103% | [6] 93.7% | [7] 102% | [8] 105% | [9] 94% | [10] 101%

CN(C)CCOc1nc2c3cccnc3cc(-c3cccc(Cl)c3)c2c2ncccc12
active: [1] 0.455% | [2] -21.6%
inactive: [3] 14.7% | [4] 45.5% | [5] 20.6% | [6] 45% | [7] 30.9% | [8] 17.8% | [9] 43.1% | [10] 18.7%

Cc1ccc(NC(=O)c2[nH]c(SCCN(C)C)nc2-c2ccc(F)cc2)cc1C#Cc1cnc2cccnn12
active: [1] -35.9% | [2] -6.17% | [3] -12.2% | [5] -59.2%
inactive: [4] 11.6% | [6] 98.5% | [7] 78.6% | [8] 102% | [9] 88.3% | [10] 11.1%

CN1CCN(Cc2ccc(NC(=O)c3cncc(C#Cc4ncc5cnccn45)c3)cc2C(F)(F)F)CC1
inactive: [1] 50.8% | [2] 44.3% | [3] 70% | [4] 35.1% | [5] 41.3% | [6] 42.8% | [7] 42.2% | [8] 69.6% | [9] 52.2% | [10] 92.7%

Oc1ccc(-c2cnc(-c3ccccc3)[nH]2)c(O)c1
inactive: [1] 40.2% | [2] 38.7% | [3] 119% | [4] 116% | [5] 106% | [6] 113% | [7] 94.3% | [8] 107% | [9] 97.7% | [10] 113%

C[C@@H](C[C@H](CC1CC1)c1ccccc1)c1ccc2ccccc2c1
inactive: [1] 106% | [2] 98.8% | [3] 106% | [4] 107% | [5] 96.1% | [6] 117% | [7] 101% | [8] 113% | [9] 108% | [10] 105%

C=C(C)c1ccc(/C=N/NC(N)=S)cc1
inactive: [1] 66.9% | [2] 72% | [3] 81.5% | [4] 120% | [5] 83.7% | [6] 125% | [7] 82.8% | [8] 101% | [9] 65.6% | [10] 97.8%

Cc1ccc(-c2nc3ccccc3c(=O)n2/N=C/c2cccc3ccccc23)cc1
inactive: [1] 49.8% | [2] 73.6% | [3] 84.2% | [4] 102% | [5] 76.2% | [6] 76.4% | [7] 50.1% | [8] 71.6% | [9] 100% | [10] 78.6%

O=c1cc(N2CCOCC2)oc2c(-c3ccc4c(c3)OCCO4)csc12
inactive: [1] 13.9% | [3] 13.8% | [4] 18.1% | [5] 11.5% | [8] 19.1% | [10] 16.5%
active: [2] -0.399% | [6] -17.3% | [7] -9.54% | [9] -7.53%

CCN(C(=O)Nc1cccc2ccccc12)c1ccccc1
inactive: [1] 90.2% | [2] 103% | [3] 74.3% | [4] 91.6% | [5] 99.9% | [6] 96.2% | [7] 90.4% | [8] 108% | [9] 111% | [10] 102%

O=C1/C(=C\c2cccn2Cc2ccc(Cl)cc2)c2ccccc2N1c1c(Cl)cccc1Cl
inactive: [1] 75.3% | [2] 76.1% | [3] 85.2% | [4] 86.8% | [5] 40.2% | [6] 86.7% | [7] 63% | [8] 82.3% | [9] 97.2% | [10] 78.3%

O=S(=O)(NCC[C@@H]1C[C@H]1c1ccc2ccccc2c1)c1ccc(C(F)(F)F)cc1
inactive: [1] 92.7% | [2] 76% | [3] 97.4% | [4] 99.3% | [5] 79.6% | [6] 103% | [7] 92% | [8] 101% | [9] 89.6% | [10] 94.3%

O=C(/C=C/c1cccc([N+](=O)[O-])c1)c1ccc(Nc2nc(N3CCCCC3)nc(N3CCCCC3)n2)cc1
inactive: [1] 90.6% | [3] 95.2% | [4] 110% | [5] 97.6% | [6] 97.4% | [7] 88.1% | [8] 91.5% | [9] 103% | [10] 103%
active: [2] 7.95%
